Shown is part of a subset that was picked to be rich in hits.
Dicer processing: blocks human Dicer maturation of pre-miR-21; Q9UPY3; cat-ELCCA pre-miR-21 Dicer processing, chemiluminescence; hits give high values; z-score at 25 µM; 6% of 47,000 active; in the data active = z-score above about 3, passing the limit was not always enough;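 note: higher signal means more uncleaved substrate so more Dicer inhibition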
Large screens that a line does not name were inactive.

Fc1ccc(NCn2nnc3cc(Cl)ccc32)cc1	none
CNC(=O)NNc1ccc(-c2csnn2)cc1	none
COc1ccc(OC)c(CNc2nc3ccccc3n2CCN2CCCCC2)c1	Dicer processing 3.8
COc1ccc(C2Nc3c(C)cccc3-c3cc(C)nn32)cc1O (stereo unspecified)	Dicer processing 3.86
c1ccc(Nc2nc(-c3cccs3)cs2)cc1	none
O=c1cc(NCCC2=CCCCC2)c2ccccc2o1	Dicer processing 3.54
COc1ccc2nc(C3C(=O)c4ccccc4C3=O)cc(Cl)c2c1	Dicer processing 6.5
COc1ccc(OC)c(-c2cc(-c3ccccc3)nc(-c3cccc([N+](=O)[O-])c3)c2)c1	none
COc1ccc(C(Nc2cccc(C)n2)c2ccc3cccnc3c2O)cc1 (stereo unspecified)	Dicer processing 9.1
O=C(O)/C=C\C(=O)Nc1ccc(OC(F)(F)F)cc1Br	none
COC(=O)c1ccccc1NC(=O)/C(C#N)=C\c1cc(Cl)cc(Cl)c1	none
Cc1onc(-c2ccccc2)c1-c1csc(N/N=C/c2ccccc2)n1	Dicer processing 4.05
Cc1noc(-c2ccccc2)c1NC(=O)N1CCN(C(c2ccccc2)c2ccccc2)CC1	none
Cc1ccc(S(=O)(=O)NC(=O)NCCNc2ncc(C(F)(F)F)cc2Cl)cc1	none
CCNc1nc(SCc2ccc(Cl)cc2)nc2sc3c(c12)CCN(C)C3	none
COc1cccc(C(=O)CC2(O)C(=O)N(CCc3ccccc3)c3ccc(Br)cc32)c1 (stereo unspecified)	none
O=C(c1nc(SCc2cccc(F)c2)n2ccccc12)C(F)(F)F	none
Cc1nc2ccccn2c1-c1ccnc(SCC(=O)c2cccc(C(F)(F)F)c2)n1	none
O=C(CSC1CS(=O)(=O)c2cc([N+](=O)[O-])ccc21)NNC(=O)c1ccccc1Cl (stereo unspecified)	none
COc1cccc2c1OC(c1ccccc1)N1N=C(c3ccccc3O)CC21 (stereo unspecified)	none
O=C(NCc1ccc(F)cc1)c1cnn2c1NC(c1cccs1)CC2C(F)(F)F (stereo unspecified)	none
Nc1ccc2oc(-c3ccc(-c4nc5cc(N)ccc5o4)cc3)nc2c1	none
Cc1ccccc1OCC(O)CN1C(=O)NC(C)(C)C1=O (stereo unspecified)	none
Cc1cc2n(n1)C(c1cc(Br)ccc1O)Nc1ccccc1-2 (stereo unspecified)	Dicer processing 4.63
CCOc1cc(C2Nc3ccccc3-c3cc(C)nn32)ccc1O (stereo unspecified)	none
Cc1ccc(Oc2coc3cc(O)ccc3c2=O)cc1	none
CC(C)(C)c1ccc(-c2nc3cc(Cl)ccc3c(=O)o2)cc1	none
CS(=O)(=O)c1sc(Br)c2c1C(=O)CCC2	Dicer processing 4.4
O=C(O)C1CC(=O)N(CCc2cccs2)C1 (stereo unspecified)	none
Cn1c(=O)[nH]c(=O)c2c1nc1n2CC(c2ccccc2)=NN1	none
Nc1c(C(=O)N/N=C/c2ccc(Cl)cc2)oc2nc(-c3ccccc3)cc(-c3ccccc3)c12	none
O=C(Nc1cc(C(F)(F)F)ccc1Cl)C(Cl)Cl	Dicer processing 5
CCOC(=O)c1c(C)n(-c2ccccc2)c2ccc(O)cc12	none
Oc1ccc(Cl)cc1Sc1cc(Cl)ccc1O	Dicer processing 3.16
Cc1ccc(/C(O)=C/C(=O)C(=O)NNC(=O)c2cc(C)nc3ccccc23)cc1	Dicer processing 3.2
O=[N+]([O-])c1ccc(C(N2CCSCC2)N2CCSCC2)cc1	none
CNC(=S)NNC(=O)c1sc2nnc(-c3ccccc3)c(-c3ccccc3)c2c1N	none
CCN(CC)c1ccc(Nc2nc(-c3ccccn3)cs2)cc1	none
O=C(Nc1ccccc1)ON=C1CC2CCCC(C1)N2Cc1cccs1	none
Cc1cc2nc(NCCO)n(CCOc3ccccc3)c2cc1C	none
CSc1c(C#N)c(N)nc2sc(C(=O)c3ccc(OC(F)F)cc3)c(N)c12	none
COC(=O)CSc1cc(C)nc(NC(C)=O)n1	none
O=C1CC(N2CCN(c3ccccn3)CC2)C(=O)N1c1ccc(F)cc1 (stereo unspecified)	none
CC(=O)N1CCN(CCn2c(C)c3c(=O)n(-c4nc5ccccc5s4)[nH]c3cc2=O)CC1	none
COC(=O)/C(C#N)=C/c1ccc(Cl)c(Cl)c1	none
C=CCOC(=O)C1=C(C)NC2=C(C(=O)CC(c3ccccc3)C2)C1c1ccc(O)cc1 (stereo unspecified)	none
COC(=O)c1cc(-c2cc(OC)ccc2OC)no1	none
COc1ccc(OCCn2c(C)nc3ccccc32)cc1	none
COc1cccc(NC2=C(C#N)C(=O)NC(c3ccc([N+](=O)[O-])cc3)S2)c1 (stereo unspecified)	none
Cc1nc2ccccn2c1-c1csc(Nc2ccccn2)n1	none
COc1ccc(CN2CCN(Cc3c[nH]c4ccccc34)CC2)c(OC)c1	none
COc1ccc(C2C(C(=O)OC(C)C)=C(C)Nc3ncnn32)c(OC)c1 (stereo unspecified)	none
Cc1ccc(S(=O)(=O)N(C)C)cc1NC(=O)c1ccccc1	none
COc1ccc(C2C(C(=O)OCC(C)C)=C(C)NC3=C2C(=O)CC(c2ccccc2)C3)c(OC)c1 (stereo unspecified)	none
O=C(O)c1cc(Br)cc(Br)c1	none
CC(C)(C)C(=O)NNC(=O)c1cc2ncc(C(F)(F)F)cc2s1	none
Cc1ccc(S(=O)(=O)Nc2ccc(Cl)cc2SCc2ccccc2)cc1	none
CC(C)c1ccc(C2Oc3ccccc3C=C2[N+](=O)[O-])cc1 (stereo unspecified)	none
COc1ccc(/C(O)=C2/C(=O)C(=O)N(CCCC(=O)O)C2c2cccnc2)cc1 (stereo unspecified)	none
Cc1cccc(Nc2n[nH]c(=S)s2)c1	none
O=C(Oc1ccc2c(=O)ccoc2c1)c1ccc(Cl)cc1Cl	none
COc1ccc(NC2=CC(=O)CC(C)(C)C2)c(OC)c1	none
CCN(CC)CCSCC(=O)Nc1c(-c2ccccc2)oc2ccccc2c1=O	none
CC(=O)Nc1nc(C)c(-c2csc(Nc3ccccn3)n2)s1	none
O=C1/C(=C/c2ccc(Cl)cc2Cl)COc2ccc(Cl)cc21	none
Cc1ccc(S(=O)(=O)Nc2cccc3cccc(Br)c23)cc1	Dicer processing 3.1
CN1C=CC=C/C1=C1\N=C(c2ccccc2)OC1=O	none
Oc1ccccc1/C=N/c1ccnn1-c1ccccc1	none
C(=C\c1ccc2c(c1)OCO2)/C1=NN(c2ccccc2)C(c2ccc3c(c2)OCO3)C1 (stereo unspecified)	none
COc1ccc(OCC(O)CNS(=O)(=O)c2c(C)noc2C)cc1 (stereo unspecified)	none
O=C(CC1Sc2ccccc2NC1=O)Nc1ccccc1Cl (stereo unspecified)	none
CN1C2C=C(N(CCc3ccccc3)C(=O)c3ccccc3)CC1CC2 (stereo unspecified)	Dicer processing 3.14
Cc1ccc(-c2cc(O)cc3sc(=O)oc23)cc1Cl	Dicer processing 5.3
CC1(C)CC(=O)c2c(nc(SCC(=O)NCc3ccc4c(c3)OCO4)c(C#N)c2-c2ccccc2)C1	none
CN(C)c1ccc(/C=C/c2noc(-c3ccccc3O)n2)cc1	Dicer processing 5.85
Cc1cc(C(F)(F)F)cc(NNS(=O)(=O)c2ccc(Cl)cc2Cl)n1	none
O=C1CSC(=S)N1CCc1ccc(Cl)cc1	none
CCOC(=O)N/N=C(\C)c1ccccc1-c1ccccc1/C(C)=N/NC(=O)OCC	none

Assay outcomes: PubChem BioAssay, Center for Chemical Genomics, University of Michigan
